High-throughput results: PubChem BioAssay, several laboratories
MEX-5 binding = MEX-5 zinc finger RNA-binding disruptors – biochemical, C. elegans, fluorescence polarization, MLPCN library, primary screen; activity score (negative = inhibition of binding), % at 10 µM; Zinc finger protein mex-5 (Caenorhabditis elegans), Q9XUB2; actives 0.38% (n = 300,000); MEX-5/FITC-TCR2 RNA binding; hits give low values;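 active means inhibition past about -25% in most replicates, and total fluorescence under double the plate's negative control median, limit read from the data; inconclusive means replicates evenly split on the limit, or fluorescence at least double controls; inactive means too little inhibition in most replicates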;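 further: 0% = DMSO and -100% = 5 µM competing unlabeled TCR2 RNA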
Bcl-xL primary = inhibitors of human Bcl-xL, primary screen, biochemical, fluorescence polarization, HTS; Bcl-2-like protein 1 (Homo sapiens), Q07817; GST-Bcl-xL / FITC-Bim BH3 peptide fluorescence polarization; inhibition, % at 10.9 µM; actives 0.7% (n = 320,000); AID 2129, 2009;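 active means inhibition above the mean of all tested compounds plus 3 SD, cutoff set per campaign, cut at about 30% in these data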;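 further: 0% = DMSO wells and 100% = unlabeled Bim-BH3 peptide competitor; inhibitors lower millipolarization by displacing the labeled peptide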
Target sequence (Q07817 whole entry, looked up): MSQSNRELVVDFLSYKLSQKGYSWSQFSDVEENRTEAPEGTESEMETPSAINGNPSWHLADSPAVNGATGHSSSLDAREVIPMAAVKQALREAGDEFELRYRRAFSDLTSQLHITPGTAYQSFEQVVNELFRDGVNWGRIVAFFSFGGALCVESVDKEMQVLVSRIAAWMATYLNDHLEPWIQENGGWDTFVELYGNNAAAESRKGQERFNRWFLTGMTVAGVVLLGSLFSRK
eLon inh = inhibitors of E. coli Lon protease, primary screen, biochemical, fluorescence polarization | P0A9M0 | purified E. coli Lon protease | inhibition, % at 7.94 µM | actives 0.42% (n = 360,000); in the data active means inhibition above about 13%, passing the limit was not always enough;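 further: 0% = enzyme with probe and DMSO and 100% = no enzyme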
MCL1 BIM primary = inhibitors of MCL1 binding to BIM-BH3, primary screen, biochemical, fluorescence polarization. Induced myeloid leukemia cell differentiation protein Mcl-1 (Homo sapiens), Q07820. GST-MCL1 / FITC-Bim-BH3 fluorescence polarization. inhibition, % at 10.9 µM. actives 0.68% (n = 320,000). AID 2057, 2009;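 active means inhibition above the mean inhibition of all tested compounds plus 3 SD, set per campaign, cut at about 40% in these data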;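 further: 0% = DMSO wells and 100% = unlabeled Bim-BH3 peptide control; higher means more loss of mP so more displacement of Bim peptide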
Target sequence (Q07820 whole entry, looked up): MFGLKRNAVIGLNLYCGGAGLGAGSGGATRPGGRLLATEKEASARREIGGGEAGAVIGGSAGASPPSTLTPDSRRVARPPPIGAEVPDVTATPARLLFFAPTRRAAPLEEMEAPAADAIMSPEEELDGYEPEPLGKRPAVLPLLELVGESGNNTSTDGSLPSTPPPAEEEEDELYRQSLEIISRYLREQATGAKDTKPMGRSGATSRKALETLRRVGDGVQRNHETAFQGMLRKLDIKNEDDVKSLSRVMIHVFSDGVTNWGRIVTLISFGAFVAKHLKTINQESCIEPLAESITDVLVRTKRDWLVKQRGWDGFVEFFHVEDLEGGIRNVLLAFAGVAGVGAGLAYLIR
GLD-1 TGE inh = GLD-1/TGE RNA complex disruptors, primary screen, biochemical, fluorescence polarization. Female germline-specific tumor suppressor gld-1 (Caenorhabditis elegans), Q17339. purified GLD-1 + fluorescein TGE RNA. inhibition, % at 5.96 µM. actives 0.44% (n = 320,000);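 active means percent inhibition above a per-plate cutoff, the plate mean of test compounds plus 3 SD, cut at about 30% in these data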;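 further: 0% = DMSO wells with GLD-1 and probe and 100% = wells lacking GLD-1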
* marks the source's active call; other numbers are inactive results; ? = inconclusive; . = no result shown. A selection: hits, their analogues and other compounds. The true share with any hit is near 1.4%.

SMILES	MEX-5 binding	Bcl-xL primary	eLon inh	MCL1 BIM primary	GLD-1 TGE inh
COc1ccc(CCNC(=O)CN2C(=O)COc3ccc(S(=O)(=O)N4CCOCC4)cc32)c(OC)c1	1.9	1.5	-5.4	1.8	9.8
Cc1cccn2c(=O)c(C=O)c(N3CCN(C)CC3)nc12	0.3	21.4	1.1	19.9	15.1
CCOc1cc(/C=C/c2cccc[n+]2C)ccc1OCC(=O)Nc1ccc(C)cc1	-42.6*	-9.9	-6.3	-19.5	7.3
CC(C)NC(=O)C1CC(=O)N(CCc2ccc(F)cc2)C1 (configuration not stated)	.	.	7.0	.	.
COc1ccc2c(c1)Cc1c-2cc(Br)c(N)c1Br	.	.	-9.7	.	.
O=C1NC(Cc2ccccc2)c2nc3ccc(Cl)cc3c(=O)n2-c2ccc(Cl)cc21 (configuration not stated)	.	4.7	.	7.6	0.0
CN(CCOc1ccccc1)C(=O)C1CCC(=O)N(CCCN2CCCC2=O)C1 (configuration not stated)	-0.3	4.1	12.7	2.1	1.6
O=C1CCCc2ccccc2N1Cc1ccccc1Cl	2.5	1.7	-5.3	0.6	7.9
Oc1ccc2ccccc2c1/C=N/Nc1nnc(-c2ncc[nH]2)c2ccccc12	-34.8*	29.1	-5.9	14.2	-3.5
CCc1ccc(/C=C2\Oc3c(ccc(O)c3CN3CCN(CCO)CC3)C2=O)cc1	-30.0*	51.2*	-32.9	48.6*	7.5
CCN(CC(=O)Nc1c(C(=O)OC)[nH]c2ccccc12)c1ccc2c(c1)OCO2	-5.8	44.3*	10.2	37.0	2.8
O=C1N=C(N2CCN(c3cccc4ccccc34)CC2)S/C1=C/c1cccs1	2.0	-1.1	2.1	2.4	4.7
Cc1nn(-c2ccccc2)c(N2CCCC2)c1/C=N/O	0.7	3.6	2.3	4.5	0.3
CC[n+]1c(/C=C/c2ccc(N(C)C)cc2)ccc2ccccc21	-27.3*	-6.6	-34.1	-13.3	-2.9
O=C(NCc1cccc(F)c1)c1cccc2c1C(=O)c1ccc(N3CCC(Cc4ccccc4)CC3)cc1S2(=O)=O	.	.	38.8*	.	136.6*
O=C(O)CCC(=O)NNc1nc(-c2ccccc2)c2cc(Cl)ccc2n1	-44.2*	4.1	-5.0	1.6	-0.7
Cc1ccc(C)c(S(=O)(=O)Nc2ccc3scnc3c2)c1	0.5	1.1	0.9	8.2	2.2
COc1ccc(C)cc1NC(=O)CNC(C)C(=O)Nc1ccc(C(C)=O)cc1 (configuration not stated)	-4.6	-3.3	-0.3	-11.7	-1.8
C=C(C)CN(CC)c1nc(N)c2c(N)nc3c(c2c1C#N)CC(=O)N3C12CC3CC(CC(C3)C1)C2	-0.5	14.4	20.9	39.5	21.2
CC(OC(=O)c1c2c(nc3ccccc13)/C(=C\c1ccc3c(c1)OCO3)CCC2)C(=O)Nc1ccc(S(N)(=O)=O)cc1 (configuration not stated)	.	.	76.8*	.	.
O=C(O)c1cc(-c2ccco2)nc2cc3ccccc3cc12	-23.5	35.1*	-15.5	39.1	-1.4
COc1ccc(-c2nc3n(c2C)Cc2ccccc2-3)cc1	-2.0	46.4*	7.3	41.5*	3.7
O=C(c1cc(-c2ccc(Cl)cc2)on1)N1CCCCCC1	-1.8	2.5	-4.7	-3.4	33.9*
Nc1ccc(O)c(C(=O)O)c1	-15.3	35.2*	.	75.9*	17.9
Cc1ccc(/C=N/Nc2ncnc3nc[nH]c23)cc1	-25.9*	2.7	-4.0	1.8	3.5
SMILES	MEX-5 binding	Bcl-xL primary	eLon inh	MCL1 BIM primary	GLD-1 TGE inh
CC1CCCN(S(=O)(=O)c2ccc3c(c2)c(=O)nc2ccc(Cl)cn23)C1 (configuration not stated)	-1.3	9.9	0.4	7.8	3.0
CN(C)/C=N/n1cnc2ccccc2c1=O	1.2	34.2*	0.6	1.1	-0.5
CN1CCc2c(sc(N)c2C(=O)O)C1	-8.6	30.9*	-1.5	29.1	12.6
CCC1(C)Cc2ccccc2/C(=C/C(=O)N2CCCCC2)N1 (configuration not stated)	-1.3	31.3*	7.2	31.2	12.5
CCOC(=O)CSc1ccc(-c2nc3ccccc3[nH]2)cn1	3.4	2.9	-4.0	1.9	-3.9
CN=C1S/C(=C\c2cn(CC(=O)OC)c3ccccc23)C(=O)N1C	-28.2*	-1.8	-15.3	-2.1	-16.9
O=C(/C=C/c1cccs1)N1CCC2(CC1)Oc1ccc(F)cc1C(=O)C21CC(c2ccc(Cl)cc2)=NO1 (configuration not stated)	0.5	30.9*	12.1	-3.7	-3.6
C=CCn1c(=O)/c(=C\c2ccccn2)s/c1=C(/C#N)C(=O)NCC1CCCO1 (configuration not stated)	-27.9*	-1.3	-9.3	-5.4	3.7
Cc1ccc(C)c(N2CCN(C(=O)c3ccc(N4CCCC4=O)cc3)CC2)c1	-1.8	129.7*	-7.5	9.1	12.1
O=C(Nc1nccs1)c1ccc(-c2ccc([N+](=O)[O-])cc2)o1	-42.5*	-8.5	5.4	-21.5	1.4
CNC(=O)c1cn(-c2ccccc2)c(=O)c2ccccc12	-0.5	72.1*	-2.0	40.8*	72.2*
COC(=O)c1[nH]c2ccccc2c1NC(=O)/C=C/c1ccc2c(c1)OCO2	1.4	1.0	-22.8	4.4	-1.1
COc1ccc(-c2c(C)nn3c(C)cc(C)nc23)cc1	-1.6	3.7	-1.5	10.4	9.4
COCCN(CCOC)Cc1c(O)ccc2c1O/C(=C\c1ccc(C)o1)C2=O	?	34.4*	-67.4	24.5	-3.9
COC(=O)C1=C(O)/C(=C\c2cc(C)n(-c3ccccc3C)c2C)N=C1C	0.8	42.0*	-6.5	43.6*	27.1
CN(C(=O)COC(=O)c1c[nH]c2ccccc12)c1ccccc1	.	.	1.5	.	.
CC(=O)NC(C)(c1ccccc1)c1nc(-c2ccc(N(C)C)cc2)cs1 (configuration not stated)	.	.	-0.5	.	.
CC(C)c1cc(=O)oc2c3c4c(cc12)CCCN4CCC3	-7.3	26.2	-9.8	17.9	44.2*
Cn1cc(C2=C(c3ccc(Cl)cc3Cl)C(=O)NC2=O)c2ccccc21	?	60.5*	-64.4	24.0	-9.9
OCC[C@@H]1C[C@@H](O)[C@H](O)[C@]2(OCCc3ccccc32)O1	0.0	7.2	7.9	0.1	-1.6
